Experimental data: PubChem BioAssay AID1376 (SRMLSC, 2008)
Among all 220,000 compounds or so, about 530 (0.24%) were called active. The full list was thinned out, with actives kept by preference. Potency and affinity values are given separately. Values without a mark were called inactive. Cut-off read from the data, not from the text of the source: active = inhibition above about 13%; inconclusive = no clear call, values can overlap the other calls; inactive = below that.

Biological target: Bifunctional protein GlmU (Mycobacterium tuberculosis (strain ATCC 25618 / H37Rv)) (UniProt P9WMN3)
Sequence (P9WMN3 whole entry, looked up): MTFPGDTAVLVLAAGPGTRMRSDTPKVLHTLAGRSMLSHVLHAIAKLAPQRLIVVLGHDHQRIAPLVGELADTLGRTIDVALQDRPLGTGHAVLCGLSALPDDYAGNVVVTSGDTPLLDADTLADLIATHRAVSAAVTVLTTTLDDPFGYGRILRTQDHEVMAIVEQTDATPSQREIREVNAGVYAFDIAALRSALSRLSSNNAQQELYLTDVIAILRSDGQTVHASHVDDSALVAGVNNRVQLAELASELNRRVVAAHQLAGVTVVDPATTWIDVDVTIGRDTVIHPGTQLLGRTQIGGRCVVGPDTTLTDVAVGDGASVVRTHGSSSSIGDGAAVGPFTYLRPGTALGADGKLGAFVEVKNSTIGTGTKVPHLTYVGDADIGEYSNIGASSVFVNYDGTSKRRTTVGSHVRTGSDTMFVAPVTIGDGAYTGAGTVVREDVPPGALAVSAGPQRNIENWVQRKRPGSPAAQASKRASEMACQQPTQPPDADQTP
Experiment: inhibition of mycobacterial GlmU enzyme – biochemical, glucosamine-1-phosphate acetyltransferase (AID 1376);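 note: 0% = complete reaction with vehicle and 100% = reaction without substrate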
Details: M. tuberculosis GlmU acetyltransferase enzyme assay; active compounds read high;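 tested at 30 µM in the primary screen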

| Structure (SMILES) | inhibition |
| --- | --- |
| CC(=O)N1CCC(Nc2ccc(C)cc2)CC1 | 14% (active) |
| O=C(O)c1ccc(N/N=C/C2=Cc3ccccc3OC2)cc1 | 14.4% (active) |
| COc1ccc(NC(=O)c2cccs2)cc1 | -2.83% |
| Cc1onc(-c2ccccc2Cl)c1C(=O)N1CCN=C1SCc1cccnc1 | 27.2% (active) |
| COC(C[C@H]1O[C@@H]1C(=O)[C@H](C)OCc1ccccc1)OC | 5.93% |
| CN(C)c1nc(OCCNC(=O)Nc2ccccc2)nc(N2CCCCC2)n1 | 1.41% |
| CCCCCC/C(C)=C1/SC(=S)NC1=O | -3.54% |
| C/C=C(/C)C(=O)Nc1cccc(C2=NOC3(C2)C[C@H](C(N)=O)N(C(=O)COc2ccc(Cl)cc2)C3)c1 (stereo partly drawn) | -3.89% |
| CS(=O)(=O)N(CC(=O)Nc1c(F)cccc1F)c1cccc([N+](=O)[O-])c1 | 1.32% |
| COc1cccc(CN2CCN(S(=O)(=O)c3ccc(Br)cc3)CC2)c1 | -0.5% |
| CCOc1ccc(N=Nc2c(=O)[nH]n3c(=O)cc(C)[nH]c23)cc1 | 17.1% (active) |
| Cc1cccc(-n2c(-c3ccco3)nc3ccccc3c2=O)n1 | -2% |
| COc1ccc(CN2CCOCC2)c(C)c1C | -2.85% |
| Cc1ccc(OCC(=O)N2CCOCC2)c([N+](=O)[O-])n1 | -0.37% |
| CC(C)CN(C(=O)CSc1nnc2c(Cl)cc(C(F)(F)F)cn12)C1CCS(=O)(=O)C1 (stereo not drawn) | 52.2% |
| CCCC(=O)OCCNc1cc(Sc2nc3ccccc3[nH]2)c2nonc2c1[N+](=O)[O-] | 9.67% |
| COc1cccc(OC)c1C(=O)NC(=S)NNC(=O)[C@H]1C[C@@H]1c1ccccc1 | 3.93% |
| Cc1ccc(C)c(Cn2nnc3c(=O)[nH]c(C(=O)NCC4CCCO4)nc32)c1 (stereo not drawn) | 0.99% |
| COc1ccc(CNC(=O)Nc2ccc3c(c2)N(C)C(=O)CS3)cc1 | -4.33% |
| Cc1nc2nc3c(cn2n1)C(=O)CC(c1ccccc1)C3 (stereo not drawn) | 15% (active) |
| Cc1c(-c2ccco2)[n+](=O)c2c(n1[O-])CCCCC2 | 3.97% |
| Cc1ccc(N=c2ssnc2Cl)cc1 | 17.6% |
| CC(=O)c1ccc(N2CCN(C(=S)Nc3ccccc3F)CC2)cc1 | -4.01% |
| COc1ccc(OCC(=O)c2c(O)c3ccccc3oc2=O)cc1 | 13.8% (active) |
| Cc1ccccc1NS(=O)(=O)c1ccc2c(c1)NC(=O)CO2 | 13.3% (active) |
| CN(CC(=O)Nc1cccc(F)c1)C(=O)CCCc1cccs1 | -1.08% |

| Structure (SMILES) | inhibition |
| --- | --- |
| O=C1NC(=O)N(Cc2ccccc2Cl)C(=O)/C1=C/c1cccs1 | 1.69% |
| COc1cc(NC(=O)c2cccc(COCC(F)(F)C(F)F)c2)cc(OC)c1OC | -1.01% |
| COc1cc(C(=S)N2CCCC2)cc(Cl)c1OCC(=O)Nc1ccc(C)cc1C | -4.86% |
| O=C(c1ccccc1)c1ccccc1C(=O)N1CCCC1 | 13.3% (active) |
| CCN(CC)S(=O)(=O)c1ccc(N2CCOCC2)c(NC(=S)NC(=O)c2ccco2)c1 | 14.6% (active) |
| COc1ccc(C(Nc2ccc(S(=O)(=O)NCC3CCCO3)cc2)C(=O)NC(C)(C)C)cc1OC (stereo not drawn) | -2.66% |
| COc1ccc(OC)c(NC=C2C(=O)OC3(CCCCC3)OC2=O)c1 | 2.73% |
| CCCCNC(=O)CNC(=S)N(CCCN1CCOCC1)Cc1cccs1 | 3.25% |
| CCNc1nc(N2CCCCC2)nc(-n2nnc(C(=O)OCC)c2C)n1 | 13.5% (active) |
| CCOc1ccc(/C=C(/NC(=O)c2ccc(Cl)cc2)C(=O)O)cc1OCC | -0.87% |
| Cc1ccc(C2=N/C(=C\N(C)C)C(=O)O2)cc1 | 1.44% |
| Cc1ccc(CNC(=O)CCS(=O)(=O)c2ccc(C)cc2)cc1 | -0.32% |
| Cc1nn(Cc2ccccc2)c(=O)n1N(C)c1ncc(C(F)(F)F)cc1Cl | -3.42% |
| Cc1ccc(NC(=O)CC2=NC(=O)C(CC(=O)Nc3ccccc3C)S2)cc1 (stereo not drawn) | 0.67% |
| CN(C)c1ccc(/C=C2\C(=N)N3C(=NC2=O)Sc2cc(S(C)(=O)=O)ccc23)cc1 | -6.57% |
| NC(=O)c1ccc(/C(N)=N/S(=O)(=O)c2cc(C(F)(F)F)cc(C(F)(F)F)c2)cc1 | 2.05% |
| O=C(Cc1c(O)c2ccccc2[nH]c1=O)N(Cc1ccccc1)Cc1ccccc1 | 35% (active) |
| Cc1nc2cccc(C(=O)NCc3ccccc3)c2o1 | -4.24% |
| O=C1CN=C(c2ccc(Br)cc2)c2oc3ccccc3c2N1 | 14.2% (active) |
| CSc1ccccc1C(=O)C1CCCN(Cc2ccn[nH]2)C1 (stereo not drawn) | 10.5% |
| Cc1cccc(-n2ncc3c(N(CCO)CCO)ncnc32)c1 | 2.36% |
| O=C(NCC(c1cccnc1)N1CCN(c2ccccc2F)CC1)OCc1ccccc1 (stereo not drawn) | -3.82% |
| COc1ccc(/C=C2\SC(=O)N(CC(=O)NNC(=O)c3ccccc3O)C2=O)cc1OC | 13.8% (active) |
| CCN(CC)S(=O)(=O)c1cc(NC(=O)COC(=O)CCC(=O)c2cccs2)ccc1C | 1.97% |
| Cc1cc(C(=O)CN2C(=O)C(=O)N(C3CCCC3)C2=O)c(C)n1-c1ccc(F)cc1 | 7.31% |
| O=C(O)c1cc(-c2ccc(/C=N/Nc3ccc(Cl)cc3)o2)ccc1Cl | -0.42% |

| Structure (SMILES) | inhibition |
| --- | --- |
| COC(=O)Cc1ccc(NC(=S)NCCSc2ccc(Cl)cc2)cc1 | 3.25% |
| Cc1ccc(C)c(N2C(=N)S/C(=C\c3ccc(-c4ccccc4C(=O)O)o3)C2=O)c1 | 13.1% (active) |
| CCOC(=O)C1Nc2ccc(OC(F)(F)F)cc2C2C=CCC12 (stereo not drawn) | 1.1% |
| Fc1ccc(OCc2nn3c(Cn4nnc5ccccc54)nnc3s2)cc1 | 3.23% |
| O=c1/c(=C\c2cccn2-c2ccccc2)sc2nc3ccccc3n12 | -1.22% |
| O=S1(=O)c2ccccc2N=NN1Cc1ccc(Cl)cc1 | 8.76% |
| Cc1ccc(-c2c(C)n([O-])c3c([n+]2=O)CCC3)o1 | 1.5% |
| CCOc1cc2c(cc1C=O)OC(C)C2 (stereo not drawn) | -3.18% |
| O=[N+]([O-])c1ccc2c(c1)oc1ccccc12 | 0.45% |
| O=C(/C=C/NNC(=O)c1ccc(Br)cc1)c1ccccc1 | -0.31% |
| CSC1=NSC2=NC(=O)/C(=C/c3coc4ccc(O)cc4c3=O)C(=N)N12 | 21.3% (active) |
| CCOP(=O)(C1=C(O)C(=O)C(C(C)(C)C)=CC1=O)c1ccccc1 (stereo not drawn) | 19.3% (active) |
| C=CCn1c(C(CC(C)C)CC(C)O)n[nH]c1=S (stereo not drawn) | -0.56% |
| COc1ccc(NC(=O)N(Cc2cccs2)Cc2cc3cc4c(cc3[nH]c2=O)OCO4)cc1 | 1.28% |
| CC(C)(C)NCC(O)Cn1cc(C=O)c2ccccc21 (stereo not drawn) | 1.11% |
| COc1ccc(NC(=O)Nc2ccccn2)cc1OC | 5.35% |
| CC(C)(CN1CCN(c2ccccc2)CC1)NS(=O)(=O)c1ccccc1 | -4.3% |
| Oc1ccc(N=Nc2nccs2)c(O)c1 | 53.5% (active) |
| Cc1cc(=O)oc2cc(OCC#N)ccc12 | -3.06% |
| O/C(=C\Sc1nnc(Cc2ccccc2)o1)c1ccc(Br)cc1 | 9.57% |
| CCN(CC)S(=O)(=O)c1ccc(NC(=O)COC(=O)c2ccc(-n3nc(C)cc3C)cc2)cc1 | 2.95% |
| COc1ccc2cc3cc(C(=O)NCCCN4CCc5ccccc5C4)sc3nc2c1 | -12.5% |
| O=C(O)C(c1ccccc1)c1ccccc1 | 4.26% |
| O=C1NC(=O)/C(=C/c2ccc(O)cc2)S1 | 2.35% |
| Cc1nc(-c2ccccc2Cl)sc1C(=O)/C=C/N(C)C | -0.01% |
| Cc1cc(C)c(S(=O)(=O)/N=C2\C=CC(=O)C(Cl)=C2)c(C)c1 | 14.5% (active) |

| Structure (SMILES) | inhibition |
| --- | --- |
| Cn1c(SCC(=O)N2CCOCC2)nnc1-c1ccc2ncccc2c1 | 13.7% (active) |
| CC(C)(C)N1C(=O)c2ccccc2NC(=O)N1Cc1ccccc1 | -6.09% |
| O=C(c1ccccc1F)N1CCN(c2ccc([N+](=O)[O-])c(NCc3cccnc3)c2)CC1 | 4.22% |
| COc1cc(/C=N/NC(=O)c2cccnc2)ccc1OS(=O)(=O)c1cc(C)ccc1C | -3.66% |
| Cc1ccc(-n2c(C)cc(/C=C3/C(=N)N4C(c5ccccc5)=CSC4=NC3=O)c2C)cc1 | 7.47% |
| O=C1c2ccccc2C(=O)N1CC(=O)N1c2ccccc2Sc2ccccc21 | -6.14% |
| Cc1ccc(C)n1-c1cccc(C(=O)O)c1 | 23.5% (active) |
| CCOc1cc(/C=N/N=C2/NC(=O)C(CC(=O)O)S2)ccc1OCc1ccc(Cl)cc1 (stereo not drawn) | 0.64% |
| CC(=O)Nc1cccc(NC(=O)c2ccc([N+](=O)[O-])cc2Cl)c1 | -7.61% |
| O=C(CS(=O)(=O)Cc1ccccc1)Nc1ccccc1Cl | -1.63% |
| CCn1c(=O)c2c(nc3n2CCN3c2ccccc2)n(C)c1=O | -6.14% |
| NNC(=O)COc1ccc(-c2n[nH]c(C(F)(F)F)c2-c2ccc(Br)cc2)c(O)c1 | -2.65% |
| CC(=O)Nc1ccc(/C=C(\C#N)C(=O)NC2CCCCC2C)cc1 (stereo not drawn) | 3.98% |
| Nc1ncnc(Nc2ccc(S(N)(=O)=O)cc2)n1 | -0.83% |
| Cc1cccc(NC(=O)Cn2cnc3c(oc4ccccc43)c2=O)c1C | 3.4% |
| O=C(Nc1cccc2ccccc12)C1CCN(C(=O)Cc2ccccc2)CC1 | 0.74% |
| COc1ccccc1N1CCN(CCN2C(=O)CC(=C3c4ccccc4-c4ccccc43)C2=O)CC1 | 4.68% |
| CCn1c2ccccc2c2cc(NC(=O)CSc3nnc(-c4ccc(OC)c(OC)c4)n3N)ccc21 | 3.95% |
| CN(C)/C=C(\C#N)C(=O)Nc1ccc(O)cc1F | -2.68% |
| CC(/C=C1\SC(=S)N(NS(=O)(=O)c2ccccc2)C1=O)=C\c1ccccc1 | 5.96% |
| O=C(c1ccccc1)N1CCN=C1c1ccccc1 | 3.08% |
| Cn1c(COc2ccccc2)nnc1SCC(=O)Nc1ccc(S(N)(=O)=O)cc1 | 1.92% |
| N#Cc1c(Nc2ccccc2Cl)s[nH]c1=O | 0.08% |
| C=C(Cl)COc1ccc2c(C)cc(=O)oc2c1 | -5.17% |
| COc1ccccc1C1C(C(=O)NCc2ccccc2)=C(C)Nc2ncnn21 (stereo not drawn) | -0.29% |
